Assay results published in PubChem BioAssay (Tox21).
“And” between values parts separate entries of the source, which are not always exact repeats. Equal entries are not always repeated. Records with an inconclusive call do not appear. Some compounds were tested as several samples or in several runs, with calls that do not always agree. The source made the active and inactive calls. Unless noted, calls follow the shape of the dose curve; as a rule, active = well fitted curve in the direction sought with a large enough effect in the repeat runs; inconclusive = weak or mixed curves; inactive = no such curve, though single readings can be large; an effect the other way counts as inactive or inconclusive.

How the values were obtained:
[1] = qHTS assay to identify small molecule agonists of the vitamin D receptor (VDR) signaling pathway - cell viability counter screen (AID 743224); also: series mostly up to about 63 µM; nearly all actives have a fitted effect of over 50% in size
How it was run: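 VDR-bla cells, 4 h after plating, exposed to compounds for 16 h at 37C; viability then read in the same wells as CellTiter-Glo luminescence after 30 min at room temperature, following the bla FRET read.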

[2] = qHTS assay to identify small molecule antagonists of the vitamin D receptor (VDR) signaling pathway - cell viability counter screen (AID 743225); also: nearly all actives have a fitted effect of over 50% in size
How it was run: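 Cytotoxicity counter screen read by CellTiter-Glo luminescence (30 min, room temperature) in the same wells as the VDR-bla antagonist readout. HEK 293T VDR-UAS-bla cells had 16 h at 37C with compound and 3 nM (final) 1-alpha,25-dihydroxyvitamin D3, then 2 h with FRET substrate.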

[3] = qHTS assay to identify small molecule agonists of the NFkB signaling pathway (AID 1159509; active = well fitted curve in the direction sought with a large enough effect in the signal ratio in the repeat runs, not every such curve was filed as active; the % refers to the signal ratio; also: series mostly up to about 61 µM)
How it was run: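 NFkB-bla ME-180 cells with a beta-lactamase reporter under an NF-kB response element were plated overnight, treated with compounds in DMSO for 5 hr at 37 C, then loaded with FRET substrate for 1.5 hr at room temperature.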

[4] = qHTS assay to identify small molecule agonists of the NFkB signaling pathway - cell viability counter screen (AID 1159515; calls by dose curve; also: series mostly up to about 61 µM; nearly all actives have a fitted effect of over 55% in size)
How it was run: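 NFkB-bla ME-180 cells, 2,000/well, plated overnight at 37 C; compound added for 5 hr at 37 C. Viability read in the same wells as the bla reporter, by CellTiter-Glo luminescence after 30 min at room temperature.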

[5] = qHTS assay to identify small molecule agonists of the endoplasmic reticulum stress response signaling pathway (AID 1159516; active = well fitted activation curve with a large enough effect in the signal ratio in the repeat runs, not every such curve was filed as active; the % refers to the signal ratio)
How it was run: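 CellSensor ESRE-bla HeLa cells, 1,500 per well, plated overnight, then exposed to compounds for 5 hr at 37 C. Beta-lactamase reporter read with LiveBLAzer B/G FRET substrate after 2 hr at room temperature, 405 nm excitation, 460 and 530 nm emission.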

[6] = qHTS assay to identify small molecule agonists of the endoplasmic reticulum stress response signaling pathway - cell viability counter screen (AID 1159517; calls by dose curve;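 also: HeLa cells carrying an ER stress response element beta-lactamase reporter; series mostly up to about 61 µM; nearly all actives have a fitted effect of over 50% in size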)
How it was run: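 Luminescence readout: CellTiter-Glo, 30 min RT, same wells as the ESRE-bla reporter read. HeLa ESRE-bla, 1,500 cells/well, o/n 37 C; cpd 5 hr 37 C/5% CO2.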

[7] = qHTS assay to identify small molecule antagonists of the retinoid-related orphan receptor gamma (ROR-gamma) signaling pathway - cell viability counter screen (AID 1159520); also: nearly all actives have a fitted effect of over 50% in size
How it was run: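 Tet-on ROR gamma CHO cells (1,000/well) were plated 4 hr, given compounds in DMSO for 2 hr at 37 C, then induced with 1 uM final doxycycline for 16 hr. Viability was read as ATP by CellTiter-Glo luminescence after 30 min.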

[8] = target: Nuclear receptor ROR-gamma (Homo sapiens) (UniProt P51449); test: qHTS assay to identify small molecule antagonists of the retinoid-related orphan receptor gamma (ROR-gamma) signaling pathway (AID 1159521; also: nearly all actives have a fitted effect of over 50% in size; also: potency is read from the fitted curve at half-maximal effect)
How it was run: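 Antagonist read-out: drop in luminescence (ONE-Glo) from an RORE-LUC reporter in CHO cells with doxycycline-inducible ROR-gamma; 2 hr compound pretreatment, 1 uM doxycycline, 16 hr incubation at 37 C.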

[9] = qHTS assay to identify small molecule agonists of the AP-1 signaling pathway - cell viability counter screen (AID 1159525; calls by dose curve; also: nearly all actives have a fitted effect of over 55% in size)
How it was run: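 ME-180 AP-1-bla, 2500 cells/well, Opti-MEM + 0.5% dialyzed FBS; overnight 37 °C; cpd 15-pt titration, 5 h 37 °C; CellTiter-Glo 30 min RT; luminescence read; normalised to TOAB and DMSO controls.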

[10] = qHTS assay to identify small molecule agonists of the AP-1 signaling pathway (AID 1159526; calls by dose curve; also: potency is read from the fitted curve at half-maximal effect)
[11] = qHTS assay to identify small molecule antagonists of the retinoid acid receptor (RAR) signaling pathway - cell viability counter screen (AID 1159551); also: nearly all actives have a fitted effect of over 35% in size
How it was run: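 C3RL4 RARE-luciferase cells, 1,000/well, incubated overnight, then dosed with compound plus 1 uM retinol (final). After 6 hr at 37 C, viability read by CellTiter-Glo ATP luminescence following 30 min at room temperature.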

[12] = qHTS assay to identify small molecule antagonists of the retinoic acid receptor (RAR) signaling pathway (AID 1159552; also: nearly all actives have a fitted effect of over 50% in size)
How it was run: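 Luminescent RARE reporter read-out in C3RL4 cells: 6 hr co-treatment at 37 C of test compounds with retinol at 1 uM final. Cells plated overnight beforehand; luciferase reagent incubated 30 min at room temperature before reading.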

[13] = qHTS assay to identify small molecule agonists of the retinoic acid receptor (RAR) signaling pathway (AID 1159553); also: potency is read from the fitted curve at half-maximal effect
How it was run: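 C3RL4 RARE-luciferase cells were seeded at 1,000/well and grown overnight at 37 C, then exposed to compounds for 6 hr at 37 C, 5% CO2. Luciferase reagent was added and luminescence was read after 30 min at room temperature.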

[14] = qHTS assay to identify small molecule agonists of the RXR signaling pathway - cell viability counter screen (AID 1159529)
How it was run: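 CellTiter-Glo luminescence gave viability in the wells also read for beta-lactamase. Cells (RXR-alpha-UAS-bla HEK 293T, 2% charcoal-stripped FBS medium) had 5 hr plating, then 16 hr compound exposure at 37 C; tetraoctyl ammonium bromide served as positive control.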

Measured: Potency

O=C(O)C1C(C(=O)O)C2(Cl)C(Cl)=C(Cl)C1(Cl)C2(Cl)Cl (centres undefined)
not listed: [12] | [13] | [14]
inactive: all other assays above

Cc1ccccc1N
not listed: [12] | [13] | [14]
inactive: all other assays above

O=[N+]([O-])c1ccc(Cl)cc1
not listed: [12] | [13] | [14]
inactive: all other assays above

ClCCOCCCl
not listed: [14]
inactive: all other assays above

COC(C)(C)CCCC(C)C/C=C/C(C)=C/C(=O)OC(C)C (centres undefined)
inactive: all assays above

OCc1ccco1
not listed: [12] | [13]
inactive: all other assays above

C[C@]12CC[C@H](O)CC1=CC[C@@H]1[C@@H]2CC[C@]2(C)C(=O)CC[C@@H]12
active: [8] 24.4 µM and 24.3 µM
not listed: [3] | [14]
inactive: all other assays above

Sc1ccccc1
49.7 µM (active) and inactive: [10]
not listed: [12] | [13] | [14]
inactive: all other assays above

O=C/C=C/c1ccccc1
inactive and 34.4 µM (active): [13]
not listed: [14]
inactive: all other assays above

COP(=S)(OC)SCN1C(=O)c2ccccc2C1=O
not listed: [8] | [12] | [13] | [14]
inactive: all other assays above

C=CC(=O)OCC(CC)CCCC (centres undefined)
inactive: all assays above

Nc1cccc(Cl)c1
not listed: [12] | [13]
inactive: all other assays above
